# According to PubChem BioAssay (NCI):
# About 83,000 compounds went through this panel and 20% of them were active in at least one assay; those are over-represented in the sample as a whole.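 96-well plates, one dose, 48 hours. Percent growth reported; active if below 10.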 Values without a mark were called inactive. Active and inactive are the calls of the source.
# Legend:
# Assay in all cases: NCI-60 one-dose screen, 48 h (100 = growth as untreated, 0 = no growth, -100 = all killed)
# Conditions in all cases: 10 µM unless noted
# DU-145 prostate = tested on: DU-145 prostate
# K-562 leukemia = tested on: K-562 leukemia
# MALME-3M melanoma = tested on: MALME-3M melanoma
# MDA-MB-231 breast = tested on: MDA-MB-231 breast
# RXF 393 renal = tested on: RXF 393 renal
# SF-268 CNS = tested on: SF-268 CNS
# SF-295 CNS = tested on: SF-295 CNS
# SF-539 CNS = tested on: SF-539 CNS
# UACC-257 melanoma = tested on: UACC-257 melanoma
# M14 melanoma = tested on: M14 melanoma
# HCT-15 colon = tested on: HCT-15 colon
# HT29 colon = tested on: HT29 colon
# SNB-75 CNS = tested on: SNB-75 CNS
# SNB-19 CNS = tested on: SNB-19 CNS
# U251 CNS = tested on: U251 CNS
# PC-3 prostate = tested on: PC-3 prostate
# SK-MEL-5 melanoma = tested on: SK-MEL-5 melanoma
# LOX IMVI melanoma = tested on: LOX IMVI melanoma
# SK-MEL-28 melanoma = tested on: SK-MEL-28 melanoma
SMILES,growth (DU-145 prostate),growth (K-562 leukemia),growth (MALME-3M melanoma),growth (MDA-MB-231 breast),growth (RXF 393 renal),growth (SF-268 CNS),growth (SF-295 CNS),growth (SF-539 CNS),growth (UACC-257 melanoma),growth (M14 melanoma),growth (HCT-15 colon),growth (HT29 colon),growth (SNB-75 CNS),growth (SNB-19 CNS),growth (U251 CNS),growth (PC-3 prostate),growth (SK-MEL-5 melanoma),growth (LOX IMVI melanoma),growth (SK-MEL-28 melanoma)
Cc1cc(N=O)cc(C(C)(C)C)c1O,103%,98.2%,88.4%,95.1%,105%,100%,99%,103%,75.1%,92.2%,101%,85%,87.7%,98.7%,88.6%,74.5%,98.3%,98.3%,106%
COc1cnc2c(c1)C(=O)c1c-2n(CCCNCCN2CCOCC2)c(=O)c2cc([N+](=O)[O-])ccc12,2.63% (active),0.36% (active),-11.7% (active),2.48% (active),-32.3% (active),12.3%,1.52% (active),-1.79% (active),5.34% (active),6.27% (active),0.784% (active),1.17% (active),-4.98% (active),15.2%,-56.5% (active),15.7%,-87.8% (active),-66.2% (active),47.5%
c1cnc2[nH]cc(-c3csc(-c4cn(CCCN5CCCCC5)c5ccccc45)n3)c2c1,67%,-45.4% (active),-55% (active),45%,52.3%,58.9%,88.8%,-48.5% (active),92%,-77.8% (active),4.45% (active),-55.8% (active),60.2%,39.2%,10.4%,34.9%,-80.1% (active),-67.6% (active),-68.4% (active)
CCCCC[C@H]1C/C=C2/C(=O)C=C[C@@H]2C/C=C\CCCC(=O)O[C@@H](CCCCC)C/C=C2/C(=O)C=C[C@@H]2C/C=C\CCCC(=O)O1,-93.1% (active),-45.3% (active),-78.4% (active),-50.1% (active),-92.4% (active),-78.7% (active),-45% (active),-89.5% (active),-61.7% (active),-82.8% (active),-54.5% (active),-77.9% (active),-80.8% (active),-83.4% (active),-94.3% (active),-71% (active),-97.4% (active),-87.1% (active),-81.9% (active)
NNC(=O)c1nc2ccccc2[nH]1,112%,87.2%,107%,103%,124%,102%,104%,103%,65.9%,92.4%,108%,103%,97.4%,103%,86.2%,96.7%,103%,95.3%,111%
Fc1ccc2c(c1)c(-c1nc(-c3c[nH]c4ncccc34)cs1)cn2CCCN1CCCCC1,66.7%,-58.8% (active),49.8%,55.3%,69.4%,66.6%,93.2%,61.4%,100%,-81% (active),-8.44% (active),-38.4% (active),64%,60.1%,24.9%,47.9%,-52% (active),44%,-68.3% (active)
Cn1cc(-c2csc(-c3cn(CCN)c4ccc(Br)cc34)n2)c2cccnc21,58.5%,18.1%,97.5%,62.4%,75.6%,78.4%,100%,82.5%,92.8%,86.1%,36.5%,47.2%,73.4%,74.1%,63.1%,66.3%,86.8%,53.5%,100%
O=C1c2ccccc2NC(c2cn(-c3ccccc3)nc2-c2cccs2)N1Cc1ccccc1 (configuration not stated),97.6%,70.7%,109%,77.4%,94.5%,78.9%,80%,88.5%,103%,80%,77.7%,75%,87.7%,95.4%,86.9%,64.8%,80.9%,62.1%,97.3%
